Measurements: the supplement of paper PMC8866396
Structures can show the parent of a compound that is named as a salt. ± gives the standard deviation of the averaged measurements.

What was measured:
IL-6-GFP PC-9GR = assay: cell viability (CCK-8 OD) relative to DMSO control (fraction of control); higher = more viable cells; conditions: compound concentration: 10 uM; treatment time: 48 h
Summary of the method: (§1)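 Compounds from a purchased library of 510 were each tested at a final 10 μM for 48 h on PC-9 and PC-9GR lung cancer cells plated at 3000 cells/well in 96-well plates. These cells overexpressed IL-6-GFP from a lentiviral construct. Viability came from CCK-8 absorbance, given as the optical density of each well over that of the vehicle control well, across independent replicates numbering two.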

IL-6-GFP PC-9 = assay: as above; conditions: compound concentration: 10 uM; treatment time: 48 h
Summary of the method: as §1

Q: What does the source list for `CC(C(=O)O)c1ccc2c(c1)Cc1cccnc1O2` (stereo not given) [Pranoprofen]?
A: cell viability (IL-6-GFP PC-9GR): 1.12 ± 0.019; cell viability (IL-6-GFP PC-9): 1.25 ± 0.055

Q: Which results are given for `CN(N=O)C(=O)NC1C(O)OC(CO)C(O)C1O` (stereo not given) [Streptozotocin (STZ)]?
A: cell viability (IL-6-GFP PC-9GR): 1.23 ± 0.087; cell viability (IL-6-GFP PC-9): 0.636 ± 0.052

Q: With `CCCCNC(=O)NS(=O)(=O)c1ccc(C)cc1` [Tolbutamide] as the compound, how does the cell viability (IL-6-GFP PC-9GR) read?
A: 1.13 ± 0.081

Q: What about the cell viability (IL-6-GFP PC-9) of the same compound?
A: 1.2 ± 0.16

Q: What does the source list for `CC(NCc1ccc(OCc2cccc(F)c2)cc1)C(N)=O.CS(=O)(=O)O` (stereo not given) [Safinamide Mesylate]?
A: cell viability (IL-6-GFP PC-9GR): 1.27 ± 0.017; cell viability (IL-6-GFP PC-9): 0.749 ± 0.14

Q: For `Cc1ccc(Nc2nccc(N(C)c3ccc4c(C)n(C)nc4c3)n2)cc1S(N)(=O)=O` [Pazopanib], which cell viability (IL-6-GFP PC-9GR) is on record?
A: 0.795 ± 0.041

Q: What about the cell viability (IL-6-GFP PC-9) of the same compound?
A: 0.725 ± 0.062

Q: With `Cc1c(Cl)cccc1Nc1ncccc1C(=O)O` [Clonixin] as the compound, how does the cell viability (IL-6-GFP PC-9GR) read?
A: 0.814 ± 0.24

Q: What about the cell viability (IL-6-GFP PC-9) of the same compound?
A: 1.08 ± 0.027

Q: What does the source list for `CC12CCC(CC1=O)C2(C)C` (stereo not given) [Camphor]?
A: cell viability (IL-6-GFP PC-9GR): 1.24 ± 0.3; cell viability (IL-6-GFP PC-9): 0.786 ± 0.061

Q: For `NCCNc1ccc(NCCN)c2c1C(=O)c1ccncc1C2=O.O=C(O)/C=C\C(=O)O.O=C(O)/C=C\C(=O)O` [Pixantrone Maleate], which cell viability (IL-6-GFP PC-9GR) is on record?
A: 0.168 ± 0.39

Q: And the cell viability (IL-6-GFP PC-9)?
A: 0.3518 ± 0.00067

Q: Which cell viability (IL-6-GFP PC-9GR) does the source give for `Cc1nc(Nc2ncc(C(=O)Nc3c(C)cccc3Cl)s2)cc(N2CCN(CCO)CC2)n1.O` [Dasatinib Monohydrate] here?
A: 0.687 ± 0.054

Q: What about the cell viability (IL-6-GFP PC-9) of the same compound?
A: 0.488 ± 0.059

Q: With `CC(C)=CCOc1ccc(/C=C/C(=O)c2ccc(OCC=C(C)C)cc2OCC(=O)O)cc1` [Sofalcone] as the compound, how does the cell viability (IL-6-GFP PC-9GR) read?
A: 0.969 ± 0.2

Q: And the cell viability (IL-6-GFP PC-9)?
A: 1.01 ± 0.23

Q: With `O=C(O)c1ccccc1O.[NaH]` [Sodium salicylate] as the compound, how does the cell viability (IL-6-GFP PC-9GR) read?
A: 1.02 ± 0.2

Q: What about the cell viability (IL-6-GFP PC-9) of the same compound?
A: 1.03 ± 0.12

Q: Which cell viability (IL-6-GFP PC-9GR) does the source give for `N#Cc1cc(NC(=O)C(=O)O)c(Cl)c(NC(=O)C(=O)O)c1.NC(CO)(CO)CO.NC(CO)(CO)CO` [Lodoxamide Tromethamine] here?
A: 1.14 ± 0.25

Q: And the cell viability (IL-6-GFP PC-9)?
A: 1.09 ± 0.083

Q: With `Cc1nc(-c2ccc(OCC(C)C)c(C#N)c2)sc1C(=O)O` [Febuxostat] as the compound, how does the cell viability (IL-6-GFP PC-9GR) read?
A: 1.38 ± 0.24

Q: And the cell viability (IL-6-GFP PC-9)?
A: 1.12 ± 0.27

Q: Which results are given for `CCOc1ccc(NC(C)=O)cc1` [Phenacetin]?
A: cell viability (IL-6-GFP PC-9GR): 1.24 ± 0.33; cell viability (IL-6-GFP PC-9): 1.09 ± 0.054

Q: Which cell viability (IL-6-GFP PC-9GR) does the source give for `COc1ccc(C2OCC3C(c4cc(OC)c(OC)c(OC)c4)OCC23)cc1OC` (stereo not given) [Magnolin] here?
A: 0.791 ± 0.087

Q: And the cell viability (IL-6-GFP PC-9)?
A: 1.08 ± 0.081

Q: Which results are given for `CS(=O)(=O)n1cc2c(n1)CN(C1COC(c3cc(F)ccc3F)C(N)C1)C2` (stereo not given) [Omarigliptin (MK-3102)]?
A: cell viability (IL-6-GFP PC-9GR): 0.931 ± 0.14; cell viability (IL-6-GFP PC-9): 1.02 ± 0.25

Q: Which cell viability (IL-6-GFP PC-9GR) does the source give for `CNC(=O)c1cc(Oc2ccc(NC(=O)Nc3ccc(Cl)c(C(F)(F)F)c3)cc2)ccn1` [Sorafenib] here?
A: 0.634 ± 0.37

Q: And the cell viability (IL-6-GFP PC-9)?
A: 0.565 ± 0.1

Q: With `CNC(=O)c1ccc(N2C(=S)N(c3cnc(C#N)c(C(F)(F)F)c3)C(=O)C23CCC3)cc1F` as the compound, how does the cell viability (IL-6-GFP PC-9GR) read?
A: 1.03 ± 0.13

Q: What about the cell viability (IL-6-GFP PC-9) of the same compound?
A: 1.02 ± 0.11

Q: Which results are given for `Cn1c(=O)cc(N2CCCC(N)C2)n(Cc2ccccc2C#N)c1=O` (stereo not given) [Alogliptin]?
A: cell viability (IL-6-GFP PC-9GR): 0.0419 ± 0.21; cell viability (IL-6-GFP PC-9): 1.29 ± 0.11

Q: Which results are given for `Cc1ccc(C2OC(CO)C(O)C(O)C2O)cc1Cc1ccc(-c2ccc(F)cc2)s1` (stereo not given) [Canagliflozin]?
A: cell viability (IL-6-GFP PC-9GR): 1.14 ± 0.12; cell viability (IL-6-GFP PC-9): 1.16 ± 0.15

Q: What does the source list for `NC(CO)(CO)CO` [Trometamol]?
A: cell viability (IL-6-GFP PC-9GR): 0.932 ± 0.18; cell viability (IL-6-GFP PC-9): 1.09 ± 0.061

Q: With `COc1cc(CNC(=O)CCCC/C=C\C(C)C)ccc1O` [Zucapsaicin] as the compound, how does the cell viability (IL-6-GFP PC-9GR) read?
A: 0.332 ± 0.62

Q: And the cell viability (IL-6-GFP PC-9)?
A: 1.22 ± 0.092

Q: `COC(=O)/C=C/C(=O)OC` [Dimethyl Fumarate] was tested. Which cell viability (IL-6-GFP PC-9GR) did it give?
A: 1.13 ± 0.16

Q: And the cell viability (IL-6-GFP PC-9)?
A: 1.33 ± 0.26

Q: Which cell viability (IL-6-GFP PC-9GR) does the source give for `COc1cc2c3cc1Oc1c(OC)c(OC)cc4c1C(Cc1ccc(O)c(c1)Oc1ccc(cc1)CC3N(C)CC2)N(C)CC4.Cl.Cl` (stereo not given) [Berbamine (dihydrochloride)] here?
A: 1.14 ± 0.35

Q: And the cell viability (IL-6-GFP PC-9)?
A: 1.04 ± 0.053

Q: Which results are given for `COc1ccc2c(c1)c(CC(=O)O)c(C)n2C(=O)c1ccc(Cl)cc1` [Indomethacin]?
A: cell viability (IL-6-GFP PC-9GR): 0.478 ± 0.33; cell viability (IL-6-GFP PC-9): 1.03 ± 0.027
